Screens as filed in PubChem.
JMJD2A Tudor: qHTS Assay for Inhibitors of JMJD2A-Tudor Domain; Lysine-specific demethylase 4A (Homo sapiens), O75164; AlphaScreen JMJD2A-Tudor / H3K4me3 peptide binding; Potency, µM (highest dose often 114 µM), without a hit: top-dose activity change, negative = inhibition, hits mostly inhibitors; actives 4.4% (n = 390,000); note: % is set by controls: 0 for no effect and ±100 for the full control effect; nearly all actives have a fitted effect of over 50% in size
HP1b binding inh: HTS for Inhibitors of HP1-beta Chromodomain Interactions with Methylated Histone Tails; AlphaScreen HP1-beta / biotin-H3K9me3 peptide binding; Potency, µM (series often up to 114 µM), for the others: at the top dose activity change, negative = inhibition, usual class: inhibitors; actives 0.56% (n = 390,000); note: nearly all actives have a fitted effect of over 70% in size
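AlphaScreen: HP1-beta (50 nM) preformed 30 min with biotin-H3(1-18)K9me3 peptide (50 nM) in PBS pH 7.4, 0.01% Tween-20. Compound added for 30 min at RT, then streptavidin donor/nickel chelate acceptor beads (10 ug/mL) for 30 min.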
G9a inh: qHTS Assay for Inhibitors of Histone Lysine Methyltransferase G9a. G9a H3K9 monomethylation, AlphaScreen, 2 h. Potency, µM (highest dose often 102 µM), for inactives: top-dose activity, negative = inhibition, most hits filed as inhibitors. actives 8.8% (n = 350,000). AID 504332, 2011; note: % is set by controls: 0 for no effect and ±100 for the full control effect; nearly all actives have a fitted effect of over 75% in size
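Readings reflect AlphaScreen signal from monomethyl-H3K9 antibody detection. HMT at 20 nM; substrate b-H3K9 500 nM; cofactor SAM 20 uM; 2 h RT reaction; compounds tested as titrations in qHTS with 15 min preincubation.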
BAZ2B block: qHTS Assay for Inhibitors of BAZ2B; Potency, µM (top dose mostly 114 µM), without a hit: top-dose activity change, negative = inhibition, actives largely listed as inhibitors; Bromodomain adjacent to zinc finger domain protein 2B (Homo sapiens), Q9UIF8; AlphaScreen BAZ2B-H3K14Ac peptide displacement; actives 4.4% (n = 360,000); note: % is set by controls: 0 for no effect and ±100 for the full control effect; nearly all actives have a fitted effect of over 60% in size
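BAZ2B (50 nM) with biotin-H3(5-23)K14Ac peptide (50 nM) in PBS pH 7.4, 0.01% Tween-20, preformed 30 min, then compound 30 min at room temperature; top concentration 110uM. AlphaScreen streptavidin donor/nickel chelate acceptor beads (10 ug/mL final), 20 min dark, signal read.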
GLS inhibitor: qHTS for Inhibitors of Glutaminase (GLS); actives 0.21% (n = 410,000); Potency, µM (series often up to 45.5 µM), for the others: at the highest dose activity change, negative = inhibition, hits mostly inhibitors; Glutaminase kidney isoform, mitochondrial (Homo sapiens), O94925; GLS enzymatic activity, qHTS titration; note: % is set by controls: 0 for no effect and ±100 for the full control effect
Target sequence (O94925 whole entry, looked up, canonical isoform): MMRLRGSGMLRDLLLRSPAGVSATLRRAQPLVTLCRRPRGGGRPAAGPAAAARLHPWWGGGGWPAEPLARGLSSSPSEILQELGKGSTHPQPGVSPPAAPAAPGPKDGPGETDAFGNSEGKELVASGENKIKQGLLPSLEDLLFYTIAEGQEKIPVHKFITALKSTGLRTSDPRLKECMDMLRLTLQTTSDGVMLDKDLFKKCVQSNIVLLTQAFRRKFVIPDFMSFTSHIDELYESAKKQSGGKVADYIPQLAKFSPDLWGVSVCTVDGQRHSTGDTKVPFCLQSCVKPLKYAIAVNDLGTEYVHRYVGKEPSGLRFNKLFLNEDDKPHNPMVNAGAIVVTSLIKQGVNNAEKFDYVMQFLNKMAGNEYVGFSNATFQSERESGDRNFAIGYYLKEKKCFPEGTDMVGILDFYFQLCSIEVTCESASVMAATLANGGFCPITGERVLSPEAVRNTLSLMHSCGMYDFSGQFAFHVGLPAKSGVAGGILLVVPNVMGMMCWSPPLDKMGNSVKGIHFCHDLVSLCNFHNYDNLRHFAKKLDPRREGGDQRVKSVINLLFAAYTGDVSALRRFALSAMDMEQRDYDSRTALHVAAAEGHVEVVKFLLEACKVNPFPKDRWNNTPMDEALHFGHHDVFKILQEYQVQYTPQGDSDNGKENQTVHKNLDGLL
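hKGA; 45 mM KH2PO4 pH 8.2 + 0.02% Tween-20; cpd via pin tool; 1 mM Gln soln; GluOx/HRP/Amplex Red; RT 30 min; fluor. t0 & final.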
* = called active by the depositor; ? = inconclusive; . = no result shown; ! = not confirmed by another sample; [ ] = dose if it differs, or a comment. Only some compounds are listed: those with a hit (about 10% of all), similar ones and a draw of the others. Calls come from the whole dose curve; as a rule, active = well fitted curve in the direction sought with a large enough effect; inconclusive = small, poorly fitted or top-dose-only effect, or another doubt; inactive = no such curve, though single readings can be large; an effect the other way counts as inactive or inconclusive. Potency is the fitted concentration of half-maximal effect.

SMILES	JMJD2A Tudor	HP1b binding inh	G9a inh	BAZ2B block	GLS inhibitor
Cn1c(SCC(=O)c2ccc3c(c2)OCCO3)nnc1C(F)(F)F	-26.2%	24.8%	56.2µM*	-32.1%	-0.6%
COc1cc(C(=O)Nc2nnc(SCC(=O)NCC3CCCO3)s2)cc(OC)c1OC (stereo not drawn)	-8.3%	42.0%	70.8µM*	?	1.2%
C=CCNc1ncnc2c1ncn2[C@H]1CN(CCc2ccccc2)C[C@@H](CO)O1	.	.	.	.	3.0%
O=C1CC(c2ccc(Cl)cc2)CC(=O)C1CS(=O)(=O)c1ccccc1 (stereo not drawn)	-15.8%[11.4 µM]	-24.5%	3.98µM*	79.4µM*	?
O=C(O)c1ncc(Cl)c(Cl)c1Cl	50.1µM*!	22.5%	50.1µM*	-14.5%	3.9%
CCOc1cc(/C=C2/C(=N)N3C(=NC2=O)SN=C3S(C)(=O)=O)ccc1OC(=O)c1ccco1	?	4.9%	5.8%[0.0925 µM]	50.1µM*	0.4%
CCOc1ccc(NCC(=O)Nc2ccc(Cl)cc2C)cc1	?	-1.7%	8.91µM*	?	-7.0%
COCCCNC(=S)NNC(=S)Nc1cccc(Cl)c1	3.16µM*	-12.0%	.	-26.0%	-16.1%
Cc1ccc(C(=O)Nc2cc3c(cc2N2CCCCC2)n(C)c(=O)n3C)cc1	-14.4%	61.4%	-3.4%[59 µM]	-17.6%	-3.2%
COc1ccc(/C=C2/C(=N)N3N=C(CC(=O)N4CCCC4)SC3=NC2=O)cc1OC	-13.5%	17.6%	18.7%	-15.2%[57.1 µM]	-4.7%
COc1ccccc1NC(=O)C1=C(C)Nc2nc(SCc3ccccc3)nn2C1c1cccnc1 (stereo not drawn)	-18.8%	14.8%	1.0%[59 µM]	79.4µM*	12.7%
CCOc1ccc2oc(C(=O)N(CCOC)c3c(N)n(CC(C)C)c(=O)[nH]c3=O)c(C)c2c1	-3.8%	30.4%	-4.2%[12.7 µM]	-0.8%	13.5%
O=C(N/N=C/c1ccc(-c2ccccc2[N+](=O)[O-])o1)c1cccnc1	-32.5%	0.7%	-43.1%[12.7 µM]	-3.4%	-3.5%
O=C(NC(c1ccc2c(c1)OCO2)c1ccccn1)C1CCN(CCOc2ccccc2)CC1 (stereo not drawn)	.	.	.	.	6.3%
CC(=O)NC(c1ccccc1)c1c(O)ccc2ccccc12 (stereo not drawn)	-12.0%	18.2%	17.8µM*	31.6µM*	0.0%
CCCCn1nnnc1C(c1ccccc1OC(F)(F)F)N1CCN(C/C=C/c2ccccc2)CC1 (stereo not drawn)	.	.	.	.	-6.3%
O=C1NC2(NN1c1ccccc1)C1CC3CC(C1)CC2C3 (stereo not drawn)	2.4%	22.7%	?	13.2%	3.0%
Cc1ccc(/C=C(\CCC(=O)O)c2nc3ccccc3s2)cc1[N+](=O)[O-]	-30.2%	5.3%	-8.1%[59 µM]	-11.2%	5.2%
Cn1cccc1-c1nc2ccccc2[nH]1	-33.0%	?	44.7µM*	?	-19.3%
CC(C)(C)C(=O)NC(=S)Nc1sc2c(c1C(N)=O)CCC2	-13.8%	?	5.62µM*	-14.2%	-0.1%
CCOc1cc(C2C(C(N)=O)=C(C)Nc3ncnn32)cc(Br)c1O (stereo not drawn)	-11.5%	23.7%[57 µM]	-6.4%[59 µM]	-12.3%	20.4%
O=C(Nc1ccc(Cl)cc1C(=O)NCCN1CCOCC1)c1ccco1	-15.7%	42.9%	-36.0%[59 µM]	-2.5%	-2.7%
O=C(CSc1nc2ccccc2c(=O)[nH]1)c1ccc(O)c(O)c1	56.2µM*	-57.7%	4.9%[12.7 µM]	-7.5%	-15.1%
CCCCCCC(=O)N=Nc1c(O)[nH]c2ccc([N+](=O)[O-])cc12	?	-11.0%	-1.9%[59 µM]	-4.5%	8.2%
CCN1CCN(c2ccc(S(=O)(=O)N3CCOCC3)cc2NC(=O)c2sccc2C)CC1	-20.5%	6.2%	12.6µM*	-5.2%	-0.7%
SMILES	JMJD2A Tudor	HP1b binding inh	G9a inh	BAZ2B block	GLS inhibitor
CCCC(=O)Nc1nnc(S(=O)(=O)N2CCCCCC2)s1	20µM*!	?	12.6µM*	14.1µM*!	-12.1%
COC(=O)C[C@H]1C[C@H]2c3cc(NS(=O)(=O)c4ccc(OC)cc4)ccc3O[C@H]2[C@H](CO)O1	.	.	.	.	13.8%
O=C(NCCc1ccc(Cl)cc1)C1CCN(S(=O)(=O)c2ccc(-n3cnnn3)cc2)CC1	79.4µM*	-11.4%	-5.1%	-2.7%	-6.1%
COc1cc(-c2cc(N)n(S(=O)(=O)c3ccccc3)n2)cc(OC)c1OC	-31.9%	8.6%	4.1%	5.1%	2.3%
Cc1ccc(N=C2NC(=O)CS2)c(C)c1	4.9%	25.4%	-0.9%[59 µM]	-2.3%	-9.7%
CC1=C/C(=C(/c2cc(C)c(O)c(Br)c2)c2ccccc2S(=O)(=O)O)C=C(Br)C1=O	?	31.6µM*	3.1%[2.33 µM]	17.8µM*	24.0%
COc1ccc(/C=c2\sc3nc(-c4ccccc4OC)nn3c2=O)c(OC)c1	89.1µM*	3.1%	-6.4%[12.7 µM]	-18.1%	?
Cc1ccc(O)c(NC(=O)c2ccco2)c1	-12.0%	22.8%	11.9%[59 µM]	10.7%	41.4%
CC(C)c1ccc(Nc2nnc(SC3CCOC3=O)s2)cc1 (stereo not drawn)	3.1%	40.0%	3.1%[59 µM]	2.9%	-9.8%
COc1ccc(N2Cc3ccccc3C2=NC(=O)c2ccc(C)cc2)cc1OC	?	12.1%	44.7µM*	-37.9%	-16.1%
CC1CCCC(O)(C(C(=O)O)c2ccccc2)C1 (stereo not drawn)	2.8%	29.2%[57 µM]	.	.	-9.1%
Cc1cccc(NC(=O)CCNS(=O)(=O)c2ccc3c(c2)CCCC(=O)N3)c1C	-7.8%	34.9%	-1.3%[59 µM]	10.9%[57.1 µM]	-0.6%
O=C(/N=C1/c2ccccc2CN1c1ccccc1)Nc1ccccc1	-12.8%	33.6%	11.5%[59 µM]	-12.2%	-12.4%
CC(=NNC(=S)N1CCN(C2CCCCCC2)CC1)c1ccccn1	17.8µM*	?	.	.	3.7%
C[C@H](CO)N1C[C@H](C)[C@@H](CN(C)Cc2ccc(C(=O)Nc3ccccc3N)cc2)Oc2c(NC(=O)C3CCCCC3)cccc2C1=O	-25.0%	27.4%	.	.	4.5%
CCN(CC)CCn1c(NCc2ccc3c(c2)OCO3)nc2ccccc21	-25.0%	29.5%	?	-3.7%	27.8%
Cc1cc(C)nc(SCC(=O)NN)n1	-4.2%	5.7%	22.4µM*	50.1µM*	7.1%
O=C(CN1CCN(Cc2ccccc2)CC1)c1ccc(Br)cc1	?	43.5%	-44.3%[0.501 µM]	?	7.2%
COc1cc(C(C)=O)ccc1Oc1cc(NN2CCCCC2)c([N+](=O)[O-])cc1[N+](=O)[O-]	?	-7.7%	28.2µM*	?	23.8%
